In PubChem BioAssay AID1159580 (chemical genetic matrix, 2015):
“And” between values parts separate entries of the source, which are not always exact repeats. Identical values can stand only once. Hit rate of the full screen: of about 5,500 compounds, about 2,000 (36%) were called active. Roughly 18% stayed inconclusive and do not appear here. No stated cut-off is given here; in the data, active means normalized growth mostly below about 0.91 (no sharp cut-off); inconclusive means no clear call, values can overlap the other calls; inactive means mostly above about 0.92. The list shows a part of the results.

Test: chemical genetic growth profiling, strain panel (AID 1159580);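 further: tested at 20 µM; growth read once vehicle control cultures reached saturation at 30 °C; 1 = growth at the plate median or of vehicle wells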
Settings: S. cerevisiae deletion strains, growth OD

Measured: normalized growth

CC(Cc1ccc(O)c(O)c1)(NN)C(=O)O (stereo not drawn)
inactive: locus YAL021C, strain ccr4, stronger effect = lower value 1 | locus YAL026C, strain drs2, stronger effect = lower value 1 | locus YAL030W, strain snc1, stronger effect = lower value 0.997 | locus YBL061C, strain skt5, stronger effect = lower value 1.01 | locus YBR009C, strain hhf1, stronger effect = lower value 0.982 | locus YBR021W, strain FUR4, stronger effect = lower value 1.01 | locus YBR023C, strain chs3, stronger effect = lower value 0.976 | locus YBR171W, strain sec66, stronger effect = lower value 1.01 | locus YBR229C, strain ROT2, stronger effect = lower value 1 | locus YBR231C, strain swc5, stronger effect = lower value 0.997 | locus YBR279W, strain paf1, stronger effect = lower value 0.988 | locus YCL011C, strain gbp2, stronger effect = lower value 1.02 | locus YCL016C, strain dcc1, stronger effect = lower value 1.01 | locus YCL029C, strain bik1, stronger effect = lower value 1.02 | locus YCL069W, strain vba3, stronger effect = lower value 1 | locus YCR088W, strain abp1, stronger effect = lower value 1 | locus YDL005C, strain med2, stronger effect = lower value 1 | locus YDL035C, strain GPR1, stronger effect = lower value 1 | locus YDL040C, strain nat1, stronger effect = lower value 1 | locus YDL074C, strain BRE1, stronger effect = lower value 0.972 | locus YDL101C, strain DUN1, stronger effect = lower value 1.02 | locus YDL134C, strain PPH21, stronger effect = lower value 1.04 | locus YDL185W, strain tfp1, stronger effect = lower value 0.989 | locus YDL192W, strain arf1, stronger effect = lower value 1.01 | locus YDR001C, strain nth1, stronger effect = lower value 0.994 | locus YDR069C, strain doa4, stronger effect = lower value 0.99 | locus YDR101C, strain arx1, stronger effect = lower value 1 | locus YDR137W, strain rgp1, stronger effect = lower value 1.04 | locus YDR159W, strain sac3, stronger effect = lower value 1 | locus YDR162C, strain NBP2, stronger effect = lower value 1.01 | locus YDR195W, strain ref2 0.972 | locus YDR297W, strain sur2, stronger effect = lower value 1 | locus YDR318W, strain mcm21, stronger effect = lower value 1.01 | locus YDR334W, strain swr1, stronger effect = lower value 0.999 | locus YDR335W, strain msn5, stronger effect = lower value 0.982 | locus YDR388W, stronger effect = lower value 1.01 | locus YDR392W, strain spt3, stronger effect = lower value 0.985 | locus YDR502C, strain sam2, stronger effect = lower value 1.01 | locus YEL003W, strain gim4, stronger effect = lower value 0.991 | locus YEL037C, strain rad23, stronger effect = lower value 1.02 | locus YEL061C, strain CIN8 (second series), stronger effect = lower value 0.999 | locus YEL061C, strain CIN8, stronger effect = lower value 1.01 | locus YER015W, strain faa2, stronger effect = lower value 0.984 | locus YER016W, strain bim1, stronger effect = lower value 1.01 | locus YER110C, stronger effect = lower value 1.02 | locus YER111C, strain swi4, stronger effect = lower value 1.01 | locus YER155C, strain BEM2 (second series), stronger effect = lower value 1.01 | locus YER155C, strain BEM2, stronger effect = lower value 0.999 | locus YER167W, strain BCK2, stronger effect = lower value 1.01 | locus YFR010W, strain ubp6, stronger effect = lower value 0.986 | locus YGL078C, strain dbp3, stronger effect = lower value 0.979 | locus YGL086W, strain mad1, stronger effect = lower value 1.02 | locus YGL167C, strain pmr1, stronger effect = lower value 1 | locus YGL173C, strain kem1, stronger effect = lower value 1.03 | locus YGL227W, strain vid30, stronger effect = lower value 0.989 | locus YGL240W, strain doc1, stronger effect = lower value 1 | locus YGL248W, strain PDE1, stronger effect = lower value 0.991 | locus YGL253W, strain hxk2, stronger effect = lower value 0.997 | locus YGR078C, strain PAC10, stronger effect = lower value 0.966 | locus YGR135W, strain pre9, stronger effect = lower value 1.01 | locus YGR229C, strain SMI1, stronger effect = lower value 0.992 | locus YGR252W, strain gcn5, stronger effect = lower value 1.01 | locus YHR013C, strain ard1, stronger effect = lower value 1.04 | locus YHR027C, strain rpn1, stronger effect = lower value 0.995 | locus YHR030C, strain SLT2, stronger effect = lower value 0.997 and 0.958 | locus YHR079C, strain IRE1 (second series), stronger effect = lower value 1.02 | locus YHR079C, strain IRE1, stronger effect = lower value 0.961 | locus YHR094C, strain hxt1, stronger effect = lower value 1.01 | locus YHR129C, strain ARP1, stronger effect = lower value 1.01 | locus YHR142W, strain chs7, stronger effect = lower value 1.02 | locus YHR200W, strain rpn10, stronger effect = lower value 1.01 | locus YIL066C, strain RNR3, stronger effect = lower value 0.965 | locus YIL073C, strain SPO22, stronger effect = lower value 1.14 | locus YIL125W, strain kgd1, stronger effect = lower value 1 | locus YIR030C, strain dcg1, stronger effect = lower value 1.01 | locus YJL092W, strain hpr5, stronger effect = lower value 0.997 | locus YJL095W, strain BCK1 (second series), stronger effect = lower value 0.996 | locus YJL095W, strain BCK1, stronger effect = lower value 1 and 0.954 | locus YJL115W, strain asf1, stronger effect = lower value 0.983 | locus YJL129C, strain trk1, stronger effect = lower value 1.02 | locus YJL134W, strain LCB3, stronger effect = lower value 1 | locus YJL154C, strain vps35, stronger effect = lower value 1.01 | locus YJL164C, strain tpk1, stronger effect = lower value 1.01 | locus YJL166W, strain qcr8, stronger effect = lower value 1.02 | locus YJL168C, strain set2, stronger effect = lower value 1.01 | locus YJL187C, strain SWE1 (second series), stronger effect = lower value 1 | locus YJR043C, strain POL32, stronger effect = lower value 1.01 | locus YJR066W, strain TOR1, stronger effect = lower value 0.936
